Dicer inh – human Dicer pre-microRNA cleavage inhibition. Q9UPY3. cat-ELCCA pre-miR-21 Dicer processing, chemiluminescence; stronger effect = higher value. z-score at 25 µM. hit rate 6% among 47,000. AID 1347074; in the data active means z-score above about 3, passing the limit was not always enough;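 further: higher signal means more uncleaved substrate so more Dicer inhibition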
Each line names hits and unclear results; the compound was inactive in the other large screens. Many of the other results were omitted from the sample, so hits are more common in it than they were.

Cc1ccc(-c2nc(-c3cc4ccccc4[nH]c3=O)no2)cc1	none
CCOC(=O)C1=NOC2C(=O)N(c3ccc(Cl)cc3)C(=O)C12 (configuration not stated)	Dicer inh 3.7
O=C1c2cccnc2C(=O)N1c1cccc(-c2nc3ccccc3o2)c1	none
COC(=O)C1=C(C)N=C2SCCC(=O)N2C1c1ccc(C)cc1 (configuration not stated)	none
O=C(C1=NNCC1c1c2ccccc2cc2ccccc12)c1ccc(Br)cc1 (configuration not stated)	none
Cc1ccc(Cn2c(NCc3cccnc3)nc3c2c(=O)n(C)c(=O)n3C)cc1	none
Cc1nn(C)c(=O)c(N)c1-c1cc(-c2ccsc2)n[nH]1	none
CCN(CC)c1ccc2c(c1)OC(N)=C(C#N)C2c1ccc(Cl)cc1 (configuration not stated)	none
COc1ccc(/C=C2\N=C(c3ccccc3)OC2=O)c(OC)c1	none
Cc1ccc(-c2cn3c4ccccc4nc3n2CCN2CCOCC2)cc1	none
CNC(=S)NNC(=O)c1ccc2ncccc2c1	none
CN1C(=O)C(O)(CC(=O)c2ccc(C3CCCCC3)cc2)c2ccccc21 (configuration not stated)	none
COc1nc2c(c(-c3ccc(Cl)cc3Cl)c1C#N)CCc1ccccc1-2	Dicer inh 3.1
CCCN1C(=O)C2(/C(=C(/O)c3ccc(OCC)cc3)C(=O)C(=O)N2CCN(C)C)c2ccccc21 (configuration not stated)	none
O=C1CSC(=Nc2ccc(Cl)cc2)N1Cc1ccco1	none
CN(C)c1ccc(C(O)C(=O)c2cccs2)cc1 (configuration not stated)	none
CN(C)Nc1ccc([N+](=O)[O-])c(NN(C)C)c1C#N	none
S=C(NNC(=S)Nc1ccccc1)Nc1ccccc1	Dicer inh 13.7
CN(C)c1c(F)cc(/C(N)=N/O)cc1F	none
COCCNC(=O)c1cc2sc3ccccc3c2s1	Dicer inh 3.9
COc1cc2c(cc1OC)C(C)N(S(=O)(=O)c1sc3ccc(Cl)cc3c1C)CC2 (configuration not stated)	none
COc1ccc(C2CC(c3ccc(C(C)C)cc3)n3nc(N)nc3N2)cc1 (configuration not stated)	none
O=C(Nc1nn[nH]n1)C1(c2ccccc2)CCCC1	none
Cc1cc(OC(=O)c2ccccc2)n(-c2ccccc2)n1	none
O=C(OCCSc1ccccn1)c1ccccc1	none
COc1ccc(Br)cc1CN1CCN(Cc2ccc(SC)cc2)CC1	none
COc1cc(C2c3c(oc4ccccc4c3=O)C(=O)N2Cc2ccccc2Cl)ccc1O (configuration not stated)	Dicer inh 3.2
O=C1CC(c2ccccc2)Oc2cc(Cl)ccc21 (configuration not stated)	none
COc1ccc(-c2noc(-c3ccc(OC)cc3)n2)cc1	none
COc1ccc(C(=O)c2ccccc2)c(O)c1	none
Cc1ccc2c(c1)CCCN2C(=O)c1scc(S(=O)(=O)c2ccc(Cl)cc2)c1C	none
Cc1cc(NC2=NS(=O)(=O)c3ccccc32)ccc1Br	none
CC(c1ccccc1)C1CC(=O)N(Cc2ccco2)C1=O (configuration not stated)	none
CCc1n(CC)c2ccccc2[n+]1CC(O)COc1ccc(F)cc1 (configuration not stated)	Dicer inh 5.04
CC(C)S(=O)(=O)c1csc(NC(=O)Nc2c(Cl)cc(Cl)cc2Cl)c1Cl	none
Cc1nc(C)c(-c2ccnc(-c3ccc(C(F)(F)F)cc3)n2)o1	none
O=C1C=C(Nc2cccc(O)c2)c2ccccc2C1=O	none
Cc1nnsc1-c1onc(C)c1-c1nc(-c2ccc([N+](=O)[O-])s2)no1	none
O=C1CSC(=Nc2cc(Cl)cc(Cl)c2)N1Cc1cccs1	none
COc1cccc(-n2c(CCC(=O)O)ccc2-c2cccs2)c1	none
O=c1c(Cc2ccc([N+](=O)[O-])cc2)c(-c2ccccc2)sc2ccccc12	Dicer inh 3.6
CCSCCOC(=O)C1=C(C)NC2=C(C(=O)CCC2)C1c1ccc(OC)c(Br)c1 (configuration not stated)	none
COc1ccc(C2Oc3ccccc3C3CC(c4cccnc4)=NN32)cc1 (configuration not stated)	none
COc1ccc(NC(=O)c2cnn3c2NC(c2ccco2)CC3C(F)(F)F)cc1OC (configuration not stated)	Dicer inh 4.6
Cc1ccc(S(=O)(=O)N2C=Cc3ccccc3C2C#N)cc1 (configuration not stated)	none
S=C(NNc1c(Cl)cncc1Cl)Nc1ccc(Cl)cc1Cl	Dicer inh 6.72
Cc1ccc(S(=O)(=O)n2ccc3cc(N)ccc32)cc1	Dicer inh 5.7
O=C1NC(=S)NC(=O)C1=Cc1c(O)[nH]c(=S)[nH]c1=O	none
ON=C1CCN(Cc2ccccc2)CC1	none
Oc1ccccc1-c1nc(/C=C/c2ccccc2Cl)no1	none
CCOC(=O)c1c(NC(=O)CC)sc(C)c1C	none
CCc1ccnc(NS(=O)(=O)c2ccc(C#N)cc2)c1	none
Cc1ccc(C(=O)CN2/C(=C(/O)c3ccccc3)C(=O)c3ccccc3S2(=O)=O)c(C)c1	none
CCOC(=O)c1c(NC(=O)Nc2cccc(C(F)(F)F)c2)sc2c1CCC(C)C2 (configuration not stated)	none
O=C(c1ccccc1)c1cc(Cl)ccc1NC(=S)Nc1ccc(F)cc1	none
CC(C)COC(=O)c1ccc2c(c1)C1C=CCC1C(c1ccc(F)cc1)N2 (configuration not stated)	none
COc1ccccc1N1CCN(S(=O)(=O)c2ccc3[nH]c(=O)[nH]c3c2)CC1	Dicer inh 3
COc1ccccc1Oc1ccc(NC(=O)c2cc3cc(Br)ccc3o2)cn1	none
COC(=O)CN(C#N)c1nc(N(C)C)nc(N(C)C)n1	none
CC1CN(c2ncc(C(=O)OCc3ccccc3)c(C(F)(F)F)n2)CC(C)O1 (configuration not stated)	none
COC(=O)c1sc(N(C)C)c(C#N)c1-c1ccccc1	none
Cn1c(NCc2ccccn2)nc2c1c(=O)n(Cc1ccccc1F)c(=O)n2C	none
COc1ccc(Nc2n[nH]c3c2CCc2ccccc2-3)cc1	none
O=C(CSc1nccc(-c2cccs2)n1)Nc1ccccc1	none
COc1ccccc1C1C(C#N)=C2N=C(N)c3ccccc3N2C2=C1C(=O)CCC2 (configuration not stated)	none
CSc1sc(/C(C)=N\O)c2c1/C(=N\O)CC(C)(C)C2	Dicer inh 5.6
CCc1ccc(CN2CCC(N3CCCC(C)C3)CC2)cc1 (configuration not stated)	none
C(=C/c1nnnn1-c1ccccc1)/Nc1ccccc1	none
CCN1C(=O)N(CC)C2C1N(CC)C(=O)N2CC (configuration not stated)	none
O=C(Nc1ccc2ccccc2c1)Nc1ccccc1C(=O)NCC1CC1	none
CC(C)(C)c1ccc(-c2n[nH]c(=S)n2Cc2ccco2)cc1	none
Cc1ccc(O)c(-c2ccnc3cc(-c4ccccc4)nn23)c1	none
COc1ccc(O)c(C2=NCCNC(C(F)(F)C(F)F)=C2)c1	none
CC1=C(C(=O)OCC2CCCO2)C(c2cccc(Oc3ccccc3)c2)C2=C(CCCC2=O)N1 (configuration not stated)	none
Cn1nccc1NC(=O)Nc1cc(Cl)cc(Cl)c1	none
Cc1ccc(S(=O)(=O)NCCC2=CCCCC2)cc1	none
CCOC(=O)c1ccc(-n2c(C)c3c(OC)cccc(=O)c3c2C)cc1	Dicer inh 3.8
O=C(c1cnn2c(C(F)F)cc(-c3ccccc3)nc12)N1CCCc2ccccc21	none
Cc1cc(C)nc(NS(=O)(=O)c2ccc(N=Cc3ccccc3O)cc2)n1	none
